Source: PubChem BioAssay (NCATS)
Several values for one entry are separate records, joined by “and”; a condition that tells them apart may be missing. Identical values can stand only once. Activity calls are given as the source filed them. The call rests on the fitted dose curve.

Test: qHTS drug screen for cell cycle checkpoint inhibitors in PARPi-resistant BRCA-mutant ovarian cancer cell lines. (AID 1963452)
Details: PEO1/OlaR viability, CellTiter-Glo luminescence, 96 h; for Z-AUC: stronger effect = lower value
Procedure, shortened: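 PEO1, PEO4 and PEO1/OlaR ovarian cancer cells, 600 per well, exposed 96 h at 37C to a dilution series. Viability read by CellTiter-Glo luminescence, normalized to DMSO and empty wells; activity summarized as Z-AUC.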

[1] = measured here: PEO1 parental Z-AUC
Potency means the concentration at half of the fitted maximal effect.

Which Z-AUC does the source give for `CC(=O)N1CCN(CCOc2ccc(C3CCN(C4=Nn5c(nnc5C(F)(F)F)CC4)CC3)cc2)CC1` here?
The Z-AUC was -0.519 (inactive).

What about the Z-AUC [1] of the same molecule?
The Z-AUC was -0.781.

What about the Z-AUC (measured here: PEO4 Z-AUC) of the same molecule?
The Z-AUC was -0.776.

Which results are given for `Cc1nc(NC(=O)N2CCC[C@H]2C(N)=O)sc1-c1ccnc(C(C)(C)C(F)(F)F)c1`?
Z-AUC: -0.211 (inactive) and -0.86 (inactive); Z-AUC [1]: -0.228 and -0.204; Z-AUC (measured here: PEO4 Z-AUC): -0.403 and -0.389

With `Cc1[nH]c(/C=C2\C(=O)Nc3ccc(S(=O)(=O)N(C)c4cccc(Cl)c4)cc32)c(C)c1C(=O)N1CCN(C)CC1` as the molecule, how does the Z-AUC read?
Its Z-AUC is 1.27 (inactive).

And the Z-AUC [1]?
The Z-AUC was 1.2.

And the Z-AUC (measured here: PEO4 Z-AUC)?
The Z-AUC was 1.26.

Which Z-AUC does the source give for `N#Cc1ccc(COC[C@H]2O[C@@H](n3c(NCc4ccc(Cl)c(Cl)c4)nc4c(N)ncnc43)[C@H](O)[C@@H]2O)cc1` here?
Its Z-AUC is -0.735 (inactive).

What about the Z-AUC [1] of the same molecule?
Its Z-AUC is -0.265.

What about the Z-AUC (measured here: PEO4 Z-AUC) of the same molecule?
Its Z-AUC is 0.0878.

Which Z-AUC does the source give for `C=CC(=O)Nc1cccc(Nc2nc(Nc3ccc(NC4CN(CCF)C4)cc3OC)ncc2C(F)(F)F)c1` here?
The Z-AUC was 0.83 (inactive).

And the Z-AUC [1]?
Its Z-AUC is 0.499.

What about the Z-AUC (measured here: PEO4 Z-AUC) of the same molecule?
The Z-AUC was 0.584.

For `O=C(N[C@H]1CCC[C@H](CO)C1)C1CCN(c2nc3cc(Cl)c(-c4ccc(Cl)cc4)cc3o2)CC1`, which Z-AUC is on record?
Its Z-AUC is -0.759 (inactive).

And the Z-AUC [1]?
The Z-AUC was 0.237.

What about the Z-AUC (measured here: PEO4 Z-AUC) of the same molecule?
Its Z-AUC is -0.768.

Which results are given for `CN1CCN(c2ccc(OC(F)(F)F)c(Nc3ncc4c(n3)-c3c(c(C(N)=O)nn3CCO)CC4)c2)CC1`?
Z-AUC: -0.858 (inactive); Z-AUC [1]: -1.94; Z-AUC (measured here: PEO4 Z-AUC): -1.88

What does the source list for `Nc1nc(OCc2cc(Br)cs2)c2[nH]cnc2n1`?
Z-AUC: -0.86 (inactive); Z-AUC [1]: 0.672; Z-AUC (measured here: PEO4 Z-AUC): 0.221

For `Cc1nc2ccc(-n3ncc(C(=O)c4cc5ccccc5[nH]4)c3N)cc2[nH]1`, which Z-AUC is on record?
Its Z-AUC is -0.798 (inactive).

What about the Z-AUC [1] of the same molecule?
Its Z-AUC is -1.1.

And the Z-AUC (measured here: PEO4 Z-AUC)?
The Z-AUC was -0.294.

With `Cc1[nH]c2ccc(F)cc2c1-c1nc2c3cccnc3c3ncccc3c2[nH]1` as the molecule, how does the Z-AUC read?
The Z-AUC was -1.49 (inactive).

What about the Z-AUC [1] of the same molecule?
The Z-AUC was -0.715.

What about the Z-AUC (measured here: PEO4 Z-AUC) of the same molecule?
Its Z-AUC is -1.31.

Which results are given for `COc1cc2c(cc1OCCCN1CCCC1)N=C(N)C21CCC1`?
Z-AUC: -0.834 (inactive); Z-AUC [1]: -0.0136; Z-AUC (measured here: PEO4 Z-AUC): -0.411

What does the source list for `FC(F)(F)c1ccc(/C=C/c2nc(COc3ccc(CCCCn4ccnn4)cc3)co2)cc1`?
Potency: 195 nM (active); Z-AUC [1]: -3.45; Z-AUC (measured here: PEO4 Z-AUC): -2.45

Which Z-AUC does the source give for `Nc1nccc(-c2c(-c3ccc(F)cc3)ncn2C2CCCCC2)n1` here?
The Z-AUC was -0.78 (inactive).

What about the Z-AUC [1] of the same molecule?
The Z-AUC was 1.09.

And the Z-AUC (measured here: PEO4 Z-AUC)?
The Z-AUC was 0.204.

Which Z-AUC does the source give for `CN1CCN(C2CCN(C(=O)Nc3cc(Oc4ccc(NC(=O)C5(C(=O)Nc6ccc(F)cc6)CC5)c(F)c4)ccn3)CC2)CC1` here?
Its Z-AUC is 0.53 (inactive).

What about the Z-AUC [1] of the same molecule?
Its Z-AUC is 0.13.

What about the Z-AUC (measured here: PEO4 Z-AUC) of the same molecule?
Its Z-AUC is -0.114.

For `CCC[C@H](N[C@H]1CCc2cc(F)cc(F)c2C1)C(=O)Nc1cn(C(C)(C)CNCC(C)(C)C)cn1`, which Z-AUC is on record?
The Z-AUC was -0.27 (inactive).

What about the Z-AUC [1] of the same molecule?
Its Z-AUC is 0.0318.

What about the Z-AUC (measured here: PEO4 Z-AUC) of the same molecule?
Its Z-AUC is -0.108.

Which Z-AUC does the source give for `CC(/C=C/C(=O)NO)=C\[C@@H](C)C(=O)c1ccc(N(C)C)cc1` here?
Its Z-AUC is -0.778 (inactive).

And the Z-AUC [1]?
The Z-AUC was -0.861.

And the Z-AUC (measured here: PEO4 Z-AUC)?
The Z-AUC was -1.61.

What does the source list for `CCNC(=O)C#Cc1ccc2c(C(=Nc3ccc(CN(C)C)cc3)c3ccccc3)c(O)[nH]c2c1`?
Potency: 535 nM (active); Z-AUC [1]: -2.66; Z-AUC (measured here: PEO4 Z-AUC): -2.58

Which results are given for `C=CC(=O)N1CCC(Oc2cc3c(Nc4ccc(Cl)c(Cl)c4F)ncnc3cc2OC)CC1`?
Z-AUC: -0.983 (inactive); Z-AUC [1]: -1.08; Z-AUC (measured here: PEO4 Z-AUC): -0.834

With `Cn1ncc(Cl)c1-c1cc(C(=O)N[C@H](CN)Cc2ccc(F)c(F)c2)sc1Cl` as the molecule, how does the Z-AUC read?
The Z-AUC was 0.188 (inactive).

And the Z-AUC [1]?
Its Z-AUC is 0.381.

What about the Z-AUC (measured here: PEO4 Z-AUC) of the same molecule?
The Z-AUC was -0.0194.

What does the source list for `CCOc1cc(C(C)(C)C)ccc1C1=N[C@@](C)(c2ccc(Cl)cc2)[C@@](C)(c2ccc(Cl)cc2)N1C(=O)N1CCN(CC(=O)N2CCOCC2)CC1`?
Z-AUC: -0.291 (inactive); Z-AUC [1]: 0.35; Z-AUC (measured here: PEO4 Z-AUC): 0.188

Which results are given for `CC(C)NC(=O)COc1cccc(-c2nc(Nc3ccc4[nH]ncc4c3)c3ccccc3n2)c1`?
Potency: 4360 nM (active); Z-AUC [1]: -1.21; Z-AUC (measured here: PEO4 Z-AUC): -1.12

Which Z-AUC does the source give for `COc1cc(N2CCC(N)CC2)ccc1Nc1ncc(Cl)c(-c2c[nH]c3ccccc23)n1` here?
The Z-AUC was -1.17 (inactive).

And the Z-AUC [1]?
Its Z-AUC is -1.5.

And the Z-AUC (measured here: PEO4 Z-AUC)?
Its Z-AUC is -2.07.

With `COC(C)(C)CCn1nc(Nc2c(C)cccc2C)c2cnc(Nc3ccc(OCCN4CCCC4)c(F)c3)nc21` as the molecule, how does the Z-AUC read?
Its Z-AUC is -0.962 (inactive).

And the Z-AUC [1]?
Its Z-AUC is -0.494.

And the Z-AUC (measured here: PEO4 Z-AUC)?
The Z-AUC was 0.564.

Which results are given for `N#Cc1ccnc(Nc2cc(C3CCN(C4COC4)CC3)cc(N3CCC(F)(F)C3)n2)c1`?
Z-AUC: -0.647 (inactive); Z-AUC [1]: -0.398; Z-AUC (measured here: PEO4 Z-AUC): 0.109

What does the source list for `Cc1c[nH]c2ncnc(N3CCC(CN)(C(=O)Nc4cccc(OC(=O)N(C)C)c4)CC3)c12`?
Z-AUC: -0.731 (inactive) and 0.531 (inactive); Z-AUC [1]: -0.27 and -0.244; Z-AUC (measured here: PEO4 Z-AUC): -0.694 and 1.07
